Measured values as given in PubChem BioAssay.
Calls of active or inactive are those of the source.

What was measured:
[1] = system: Plasmodium falciparum Sir2 (PF13_0152, Sir2A); assay: Plasmodium falciparum Sir2A binding compounds – biochemical, small-molecule microarray, 635 nm fluorescence, primary screen (AID 1098); conditions: fluorescence 635 nm, higher = more signal;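 note: score merges spot fluorescence intensity with its signal-to-noise ratio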
[2] = probe aDKK1 binding to arrayed compounds – biochemical, biotinylated probe, 635/667 nm fluorescence, primary screen (AID 1099); conditions: small-molecule microarray, higher = more signal;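 note: score merges 667nm spot fluorescence with signal to noise across triplicate slides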
[3] = probe aCHRDL2 binding to arrayed compounds – biochemical, biotinylated probe, 635/667 nm fluorescence, primary screen (AID 1100); conditions: small-molecule microarray, higher = more signal
[4] = change in splice reporter luminescence, either direction, cell-based, HEK293, spliceosome inhibition project, primary screen (AID 1101); conditions: HEK293 splicing luciferase reporter, 24 h, higher = more signal, called active from +8 up or from −8 down;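 note: HEK293 cells carrying a splicing-competent luciferase reporter gene; test concentration not given here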
[5] = target: Fibroblast growth factor 10 (Homo sapiens) (UniProt O15520); assay: compounds binding fibroblast growth factor 10 – biochemical, small-molecule microarray, 635 nm fluorescence, primary screen (AID 1102); conditions: FGF10 binding, fluorescence 635 nm, higher = more signal
Chain of Fibroblast growth factor 10 (Homo sapiens) (O15520 whole entry, looked up): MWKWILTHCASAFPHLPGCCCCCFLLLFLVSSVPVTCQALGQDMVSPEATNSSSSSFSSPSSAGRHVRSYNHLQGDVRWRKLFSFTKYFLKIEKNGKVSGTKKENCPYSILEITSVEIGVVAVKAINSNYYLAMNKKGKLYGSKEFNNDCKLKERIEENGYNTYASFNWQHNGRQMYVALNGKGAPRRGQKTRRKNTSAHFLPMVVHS

[6] = system: glycogen synthase kinase-3 (GSK3A per assay name; protocol says GSK3B); assay: compounds binding glycogen synthase kinase-3 – biochemical, small-molecule microarray, 635 nm fluorescence, GSK3A, primary screen (AID 1103); conditions: fluorescence 635 nm, higher = more signal; note: the record names both GSK3A and GSK3B
[7] = target: Epidermal growth factor receptor (Homo sapiens) (UniProt P00533); assay: compounds binding epidermal growth factor receptor – biochemical, small-molecule microarray, 635 nm fluorescence, primary screen (AID 1104); conditions: EGFR binding, higher = more signal;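 note: score merges 667 nm emission intensity with spot signal to noise over triplicate slides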
Chain of Epidermal growth factor receptor (Homo sapiens) (P00533 whole entry, looked up): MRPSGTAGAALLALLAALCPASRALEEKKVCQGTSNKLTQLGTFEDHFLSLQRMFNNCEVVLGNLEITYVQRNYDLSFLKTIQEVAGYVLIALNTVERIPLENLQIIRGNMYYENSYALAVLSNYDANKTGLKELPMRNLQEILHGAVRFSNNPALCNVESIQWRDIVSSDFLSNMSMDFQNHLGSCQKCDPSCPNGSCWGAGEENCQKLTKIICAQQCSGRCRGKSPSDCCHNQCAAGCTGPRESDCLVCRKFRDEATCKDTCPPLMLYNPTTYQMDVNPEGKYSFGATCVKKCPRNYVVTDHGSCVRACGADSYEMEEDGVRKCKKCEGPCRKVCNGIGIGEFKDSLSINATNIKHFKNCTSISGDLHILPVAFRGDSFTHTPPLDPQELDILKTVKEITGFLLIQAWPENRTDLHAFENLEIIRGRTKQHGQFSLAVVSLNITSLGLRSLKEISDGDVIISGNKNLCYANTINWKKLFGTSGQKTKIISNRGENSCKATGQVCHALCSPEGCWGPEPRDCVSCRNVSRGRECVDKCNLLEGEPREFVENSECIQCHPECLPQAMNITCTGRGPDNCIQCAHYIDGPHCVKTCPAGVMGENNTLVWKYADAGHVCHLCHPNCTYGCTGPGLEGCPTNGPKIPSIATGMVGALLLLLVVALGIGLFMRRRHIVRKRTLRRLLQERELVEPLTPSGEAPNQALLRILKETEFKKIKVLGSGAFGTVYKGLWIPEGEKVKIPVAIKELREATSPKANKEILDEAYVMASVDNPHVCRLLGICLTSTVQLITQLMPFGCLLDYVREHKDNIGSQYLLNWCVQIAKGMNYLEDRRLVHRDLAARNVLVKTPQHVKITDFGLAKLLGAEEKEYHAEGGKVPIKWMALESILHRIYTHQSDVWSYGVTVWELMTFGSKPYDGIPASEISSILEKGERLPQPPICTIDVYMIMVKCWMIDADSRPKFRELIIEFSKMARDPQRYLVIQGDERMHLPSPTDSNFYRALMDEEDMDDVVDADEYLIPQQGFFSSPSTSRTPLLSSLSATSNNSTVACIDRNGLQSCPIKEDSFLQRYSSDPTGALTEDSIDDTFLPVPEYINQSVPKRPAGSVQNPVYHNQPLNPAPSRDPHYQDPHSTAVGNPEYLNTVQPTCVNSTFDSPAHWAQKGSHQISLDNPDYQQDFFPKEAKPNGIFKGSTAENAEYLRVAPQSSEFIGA

[8] = target: Follistatin-related protein 3 (Homo sapiens) (UniProt O95633); assay: compounds binding follistatin-related protein 3 – biochemical, small-molecule microarray, 635 nm fluorescence, primary screen (AID 1105); conditions: FSTL3 binding, higher = more signal;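 note: score merges emission near 667 nm and signal to noise per printed spot across three slides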
Chain of Follistatin-related protein 3 (Homo sapiens) (O95633 whole entry, looked up): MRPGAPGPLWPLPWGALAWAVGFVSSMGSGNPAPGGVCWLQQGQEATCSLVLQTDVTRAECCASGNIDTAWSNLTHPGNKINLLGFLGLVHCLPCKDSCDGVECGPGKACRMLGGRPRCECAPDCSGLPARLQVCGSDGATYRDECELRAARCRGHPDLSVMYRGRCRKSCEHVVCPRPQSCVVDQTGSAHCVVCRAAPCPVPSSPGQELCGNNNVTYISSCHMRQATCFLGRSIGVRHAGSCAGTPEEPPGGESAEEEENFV

[9] = target: Dickkopf-related protein 1 (Homo sapiens) (UniProt O94907); assay: small molecules binding DKK1 protein – biochemical, small-molecule microarray, 635 nm fluorescence scan, primary screen (AID 1106); conditions: higher = more signal;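 note: score merges emission near 667 nm with signal to noise over three replicate slides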
Chain of Dickkopf-related protein 1 (Homo sapiens) (O94907 whole entry, looked up): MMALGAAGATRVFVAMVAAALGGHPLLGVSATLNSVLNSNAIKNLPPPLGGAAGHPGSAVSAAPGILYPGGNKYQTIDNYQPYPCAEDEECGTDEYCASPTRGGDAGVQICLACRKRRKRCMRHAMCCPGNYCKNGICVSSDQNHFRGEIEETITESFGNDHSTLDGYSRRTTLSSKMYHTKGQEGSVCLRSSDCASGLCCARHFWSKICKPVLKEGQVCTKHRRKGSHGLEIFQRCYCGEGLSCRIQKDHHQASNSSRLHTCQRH

[10] = system: Inhibin beta A chain (activin A); assay: small molecules binding activin A – biochemical, small-molecule microarray, 635 nm fluorescence scan, primary screen (AID 1107); conditions: INHBA, higher = more signal;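 note: mouse activin A protein probed at 4.33 µg/mL on printed slides; score merges bound-protein fluorescence near 667 nm with spot signal-to-noise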
[11] = system: Human papillomavirus type 1a protein E7 (residues 44-93); assay: small molecules binding HPV E7 44-93 – biochemical, small-molecule microarray, residues 44-93, 635 nm fluorescence, primary screen (AID 1108); conditions: fluorescence 635 nm, higher = more signal;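 note: E7 fragment applied at 1 µg/mL in TBST for 1 h at 4 C; score combines spot fluorescence with its signal to noise ratio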
[12] = hepatitis C replication reporter changes, two-sided – Huh7 cells, luciferase reporter, HCV replication inhibitor project, primary screen (AID 1109); conditions: Huh7 HCV replicon luciferase reporter, 48 h; higher = more signal;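 note: huh7 hepatoma cells harbouring a luciferase neomycin HCV replicon reporter; luciferase luminescence as measure of HCV replicon replication; test concentration not given here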
[13] = target: Left-right determination factor 2 (Homo sapiens) (UniProt O00292); assay: small molecules binding LEFTY2 protein – biochemical, small-molecule microarray, 635 nm fluorescence scan, primary screen (AID 1110); conditions: higher = more signal
Chain of Left-right determination factor 2 (Homo sapiens) (O00292 whole entry, looked up): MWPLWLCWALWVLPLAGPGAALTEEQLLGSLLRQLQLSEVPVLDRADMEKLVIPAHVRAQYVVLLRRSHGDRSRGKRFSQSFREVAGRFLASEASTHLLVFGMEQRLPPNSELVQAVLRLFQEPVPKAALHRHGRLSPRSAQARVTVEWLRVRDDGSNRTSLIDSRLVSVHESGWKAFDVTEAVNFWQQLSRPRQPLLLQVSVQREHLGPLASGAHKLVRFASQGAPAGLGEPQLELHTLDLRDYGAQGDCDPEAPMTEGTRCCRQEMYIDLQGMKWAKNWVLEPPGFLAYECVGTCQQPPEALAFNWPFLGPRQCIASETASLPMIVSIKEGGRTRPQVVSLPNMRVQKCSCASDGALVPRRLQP

[14] = target: Calmodulin-1 (Homo sapiens) (UniProt P0DP23); assay: small molecules binding calmodulin-1 with EGTA – biochemical, small-molecule microarray, Cy5-labelled CALM1, profiling panel (AID 1111); conditions: Cy5-CALM1 binding fluorescence, higher = more signal;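 note: labelled calmodulin applied in Tris saline Tween buffer holding calcium plus EGTA and DTT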
[15] = target: Calmodulin-1 (Homo sapiens) (UniProt P0DP23); assay: small molecules binding Ca-loaded calmodulin-1 – biochemical, small-molecule microarray, Cy5-labelled CALM1, plus calcium, artefact control for SMM control-protein annotation, profiling panel (AID 1112); conditions: Cy5-CALM1 binding fluorescence, higher = more signal;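 note: score merges spot fluorescence with signal to noise from triplicate slides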
[16] = probe aWnt5a binding to arrayed compounds – biochemical, biotinylated probe, 635/667 nm fluorescence, primary screen (AID 1113); conditions: small-molecule microarray, higher = more signal;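 note: score merges 667 nm fluorescence intensity with signal-to-noise per printed feature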
[17] = probe aShh binding to arrayed compounds – biochemical, biotinylated probe, 635/667 nm fluorescence, primary screen (AID 1114); conditions: small-molecule microarray, higher = more signal;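 note: probe is biotin-labelled aShh protein from a stem cell growth factor screen; measures binding of labelled protein to compounds printed on the slide; score merges feature fluorescence at 667 nm with signal-to-noise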
[18] = probe aNog binding to arrayed compounds – biochemical, biotinylated probe, 635/667 nm fluorescence, primary screen (AID 1115); conditions: small-molecule microarray, higher = more signal;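 note: probe is biotinylated aNog protein used at 0.15 µg/mL for 1 h at 4 C; z-score combines 667 nm fluorescence of each spot with its signal to noise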
[19] = target: Torsin-1A-interacting protein 1 (Homo sapiens) (UniProt Q5JTV8); assay: compound microarray binding of lysate hLAP1 – cell lysate, small-molecule microarray, COS7 lysate, 635/667 nm fluorescence, primary screen (AID 1116); conditions: 635 nm fluorescence, higher = more signal
Chain of Torsin-1A-interacting protein 1 (Homo sapiens) (Q5JTV8 whole entry, looked up): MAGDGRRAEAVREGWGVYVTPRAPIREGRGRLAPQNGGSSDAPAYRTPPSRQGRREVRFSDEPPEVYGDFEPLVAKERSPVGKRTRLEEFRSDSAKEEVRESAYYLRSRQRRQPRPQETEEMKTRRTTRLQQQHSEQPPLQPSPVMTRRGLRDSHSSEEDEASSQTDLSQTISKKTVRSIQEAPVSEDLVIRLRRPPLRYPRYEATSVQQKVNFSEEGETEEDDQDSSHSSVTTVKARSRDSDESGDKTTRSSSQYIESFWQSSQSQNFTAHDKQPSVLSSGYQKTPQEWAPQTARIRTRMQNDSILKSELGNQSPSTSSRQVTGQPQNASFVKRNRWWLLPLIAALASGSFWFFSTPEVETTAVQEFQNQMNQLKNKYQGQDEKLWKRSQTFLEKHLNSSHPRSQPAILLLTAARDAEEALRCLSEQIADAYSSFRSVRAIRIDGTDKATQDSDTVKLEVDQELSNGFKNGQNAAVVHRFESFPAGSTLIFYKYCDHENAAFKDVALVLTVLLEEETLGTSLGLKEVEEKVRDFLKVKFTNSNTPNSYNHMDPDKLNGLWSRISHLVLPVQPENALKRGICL

[20] = target: Alpha-bungarotoxin (Bungarus multicinctus) (UniProt P60615); assay: compounds binding labelled alpha-BTX control protein – biochemical, small-molecule microarray, Alexa647 label, 635/667 nm fluorescence, artefact control for SMM control protein annotation, profiling panel (AID 1117); conditions: alpha-BTX-A647 binding fluorescence, higher = more signal
Chain of Alpha-bungarotoxin (Bungarus multicinctus) (P60615 whole entry, looked up): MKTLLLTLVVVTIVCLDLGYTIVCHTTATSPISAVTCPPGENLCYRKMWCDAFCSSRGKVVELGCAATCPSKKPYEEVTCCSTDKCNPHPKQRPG

SMILES	composite z-score [1]	composite z-score [2]	composite z-score [3]	z-score [4]	composite z-score [5]	composite z-score [6]	composite z-score [7]	composite z-score [8]	composite z-score [9]	composite z-score [10]	composite z-score [11]	z-score [12]	composite z-score [13]	composite z-score [14]	composite z-score [15]	composite z-score [16]	composite z-score [17]	composite z-score [18]	composite z-score [19]	composite z-score [20]
O=C1O[C@@H](c2ccccc2)[C@@H](c2ccccc2)N2[C@@H](c3ccccc3OCCO)[C@]3(C(=O)Nc4ccc(C#CCCO)cc43)[C@@H](C(=O)N3CCN(c4ncccn4)CC3)[C@H]12	0.879	-0.0415	0.225	-1.09 (inactive)	0.376	0.649	-0.022	0.315	0.464	-0.055	1.39	-1.71	-0.0407	1.15	0.27	-0.096	-0.16	-0.332	0.744	1.23
C=CCNC(=O)[C@H]1[C@@H]2C(=O)O[C@@H](c3ccccc3)[C@@H](c3ccccc3)N2[C@@H](c2ccccc2OCCO)[C@]12C(=O)N(C(=O)OCCOC)c1ccc(C#CC3=CCCCC3)cc12	1.39	0.683	0.521	-1.85 (inactive)	0.996	1.22	0.69	1.32	1.11	1.41	1.43	-3.34	0.68	1.63	0.49	0.125	0.0915	1.12	0.794	1.4
COCCOC(=O)N1C(=O)[C@@]2(c3cc(C#CC4(O)CCCCCC4)ccc31)[C@H](C(N)=O)[C@H]1C(=O)O[C@H](c3ccccc3)[C@H](c3ccccc3)N1[C@@H]2c1ccc(O)cc1	1.16	-0.116	-0.0074	-0.538 (inactive)	1.09	1.01	0.406	1.28	0.489	0.496	1.4	-1.39	0.556	0.36	-0.471	-0.0203	-0.206	0.225	0.0793	0.74
COCCOC(=O)N1C(=O)[C@@]2(c3cc(C#CC4=CCCCC4)ccc31)[C@H](C(=O)N1CCN(c3ncccn3)CC1)[C@H]1C(=O)O[C@H](c3ccccc3)[C@H](c3ccccc3)N1[C@@H]2c1ccc(O)cc1	0.827	0.646	0.509	0.345 (inactive)	0.664	1.27	0.466	1.14	0.496	0.275	0.683	-1.46	0.557	0.951	0.727	-0.0685	0.258	0.0234	1.28	1.45
CCOC(=O)C1=CC[C@@H](c2ccccc2)N(S(=O)(=O)c2ccc(C)cc2)C1	0.243	0.617	0.931	0.259 (inactive)	-0.0077	0.121	0.0223	0.36	0.107	1.29	0.493	-2.23	-0.0161	-0.11	-0.374	-0.0459	0.485	0.005	0.127	0.329
COc1cc2c(cc1O)C(C)N(Cc1cc3c(cc1Br)OCO3)CC2 (stereo not given)	1	0.623	0.749	-0.363 (inactive)	-0.0175	-1.11	-0.277	-0.475	-0.165	0.561	-1.15	-0.0195	-0.407	0.0966	0.201	-0.0944	-0.338	-0.252	0.208	-0.0712
COCCOC(=O)N1C(=O)[C@@]2(c3cc(C#CC4(O)CCCCCC4)ccc31)[C@H](c1ccccc1OCCO)N1[C@H](c3ccccc3)[C@H](c3ccccc3)OC(=O)[C@H]1[C@@H]2C(N)=O	0.651	0.255	0.0813	-0.349 (inactive)	0.804	1.28	0.442	1.14	1.06	-0.132	-0.389	-3.33	0.844	1.06	0.0078	-0.101	0.337	0.347	0.425	1.72
CCCCN1CC=CC23O[C@@H]4C=CCOC(=O)[C@@H]4[C@H]2C(=O)N(CCCO)[C@@H]3C1=O (stereo not given in full)	1.24	-0.159	0.48	-1.32 (inactive)	-0.816	-1.16	-0.953	-1.18	-1.05	0.396	0.409	-0.352	-0.997	-0.125	0.423	-0.202	-0.138	-0.168	-0.363	-1.34
CC=CC(O)C1C=CC2C(=O)N(C)C(=O)C2N1N1CCCCC1 (stereo not given)	1.11	0.123	0.452	0.661 (inactive)	0.888	1.23	0.519	1.26	0.22	0.898	1.15	0.121	0.364	1.41	0.127	0.0559	-0.151	-0.39	0.923	1.1
Cc1ccc(S[C@]2(C(=O)O)CC(=O)N(Cc3ccccc3Cl)[C@@H]2c2ccc(CO)cc2)cc1	-0.189	0.505	0.938	1.39 (inactive)	-0.165	-0.851	-0.84	-1.1	-0.817	0.387	0.459	-0.828	-1.54	0.459	0.644	-0.192	0.131	0.549	0.0695	1.57
Cc1ccc(S[C@]2(C(=O)NCc3ccccc3)CC(=O)N(C(C)C)[C@@H]2c2ccc(CO)cc2I)cc1	0.169	0.378	1.16	0.0407 (inactive)	-0.991	-0.687	-0.474	-1.04	-1.67	0.929	1.34	-1.52	-1.26	0.436	0.475	-0.243	-0.229	0.962	0.877	-0.613
